The test system of experiment [1] is Human papillomavirus type 1a protein E7 (residues 44-93). As to the kind of experiment: HPV1a E7 fragment binders on microarrays, primary screen, biochemical, small-molecule microarray, residues 44-93, 635 nm fluorescence (AID 1108).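 Further: E7 fragment applied at 1 µg/mL in TBST for 1 h at 4 C; score combines spot fluorescence with its signal to noise ratio.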 To be noted: small-molecule microarray binding, fluorescence 635 nm; higher = more signal.
Experiment [2] in a line: modulators of HCV replicon luciferase signal, primary screen, HCV replication inhibitor project, Huh7 cells, luciferase reporter (AID 1109).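 Further: huh7 hepatoma cells harbouring a luciferase neomycin HCV replicon reporter; luciferase luminescence as measure of HCV replicon replication; test concentration not given here.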 To be noted: 48 h, higher = more signal. (Replicon systems follow genome replication, usually without infectious particles.)
Experiment [3] deals with Left-right determination factor 2 (Homo sapiens) (UniProt O00292). As to the kind of experiment: LEFTY2 binders on small-molecule microarrays, primary screen, biochemical, small-molecule microarray, 635 nm fluorescence scan (AID 1110). To be noted: LEFTY2 binding, higher = more signal.
In experiment [4] the target is Calmodulin-1 (Homo sapiens) (UniProt P0DP23). As to the kind of experiment: CALM1 binders on microarrays, EGTA buffer, profiling panel, biochemical, small-molecule microarray, Cy5-labelled CALM1 (AID 1111).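 Further: labelled calmodulin applied in Tris saline Tween buffer holding calcium plus EGTA and DTT.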 To be noted: Cy5-CALM1 binding fluorescence, higher = more signal.
The target is the same in experiment [5]. As to the kind of experiment: calcium-bound CALM1 binders on microarrays, profiling panel, artefact control for SMM control-protein annotation, biochemical, small-molecule microarray, Cy5-labelled CALM1, plus calcium (AID 1112).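 Further: score merges spot fluorescence with signal to noise from triplicate slides.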 To be noted: Cy5-CALM1 binding fluorescence, higher = more signal.
The nature of experiment [6]: small-molecule microarray binders of probe aWnt5a, primary screen, biochemical, biotinylated probe, 635/667 nm fluorescence (AID 1113).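 Further: score merges 667 nm fluorescence intensity with signal-to-noise per printed feature.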 Particulars: higher = more signal.
Experiment [7] can be described thus: small-molecule microarray binders of probe aShh, primary screen, biochemical, biotinylated probe, 635/667 nm fluorescence (AID 1114).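 Further: probe is biotin-labelled aShh protein from a stem cell growth factor screen; measures binding of labelled protein to compounds printed on the slide; score merges feature fluorescence at 667 nm with signal-to-noise.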 Particulars: higher = more signal.
A short description of experiment [8]: small-molecule microarray binders of probe aNog, primary screen, biochemical, biotinylated probe, 635/667 nm fluorescence (AID 1115).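 Further: probe is biotinylated aNog protein used at 0.15 µg/mL for 1 h at 4 C; z-score combines 667 nm fluorescence of each spot with its signal to noise.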 To be noted: higher = more signal.
Experiment [9] deals with Torsin-1A-interacting protein 1 (Homo sapiens) (UniProt Q5JTV8). As to the kind of experiment: LAP1 binders from COS7 cell lysate, primary screen, small-molecule microarray, 635/667 nm fluorescence (AID 1116). Particulars: COS7-hLAP1 lysate binding, 635 nm fluorescence, higher = more signal.
Experiment [10] concerns the target Alpha-bungarotoxin (Bungarus multicinctus) (UniProt P60615). As to the kind of experiment: alpha-bungarotoxin binders on microarray, profiling panel, artefact control for SMM control protein annotation, biochemical, small-molecule microarray, Alexa647 label, 635/667 nm fluorescence (AID 1117). Particulars: alpha-BTX-A647 binding fluorescence, higher = more signal.

A further experiment deals with Albumin (Bos taurus) (UniProt P02769). As to the kind of experiment: bovine serum albumin binders on microarray, profiling panel, artefact control for SMM control protein annotation, biochemical, small-molecule microarray, Alexa647 label, 635/667 nm fluorescence (AID 1118).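 Further: score merges 667 nm emission intensity and signal-to-noise per printed compound spot.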 Particulars: BSA-A647 binding, fluorescence 635 nm, higher = more signal.
Experiment [11] is described as follows: small-molecule microarray binders of probe aXIP, primary screen, biochemical, NeuroSMM set, 635/667 nm fluorescence (AID 1119).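 Further: probe is the protein aXip251-270 applied at 1 µg/mL to compound-printed slides; binding of probe to printed compounds measured as 667 nm fluorescence plus signal to noise.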 To be noted: higher = more signal, called active from +8 up or from −8 down.
The nature of experiment [12]: small-molecule binders of probe aNOTCH3, primary screen, biochemical, small-molecule microarray, 635/667 nm fluorescence (AID 1120).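 Further: probe is a biotin-tagged antibody raised against NOTCH3 rather than NOTCH3 protein; score merges spot fluorescence near 667 nm with spot signal to noise.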 Particulars: higher = more signal.
Experiment [13] can be described thus: small-molecule binders of probe aNOTCH2, primary screen, biochemical, small-molecule microarray, 635/667 nm fluorescence (AID 1121).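 Further: score merges feature fluorescence read at 667 nm with its signal to noise.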 Particulars: higher = more signal.
Experiment [14] deals with Carbonic anhydrase 2 (Homo sapiens) (UniProt P00918). As to the kind of experiment: CAII small-molecule binders, profiling panel, biochemical, small-molecule microarray, Alexa647-labelled CAII (AID 1122). Particulars: CAII-A647 binding fluorescence, higher = more signal.
Experiment [15] is described as follows: COS7 lysate on small-molecule microarray, probe aHis, 635 nm (AID 1123).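 Further: z-score combines 667nm fluorescence intensity with signal-to-noise per printed compound spot.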 To be noted: COS7 cell lysate, fluorescence, higher = more signal.
A short description of experiment [16]: compound binding in COS7 lysate, probe aLAP1, primary screen, cell lysate, small-molecule microarray (AID 1124).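 Further: lysate comes from COS7 cells expressing LAP1 and is applied at 0.3 µg/mL; score merges spot fluorescence near 667 nm with signal-to-noise over triplicate slides.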 To be noted: probe aLAP1, fluorescence, higher = more signal.
Another experiment concerns Sam68 (KHDRBS1). As to the kind of experiment: Sam68 small-molecule binders, primary screen, biochemical, small-molecule microarray, 635 nm fluorescence (AID 1125).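 Further: score merges 667 nm channel intensity with signal to noise over triplicate slides.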 Particulars: small-molecule microarray binding, higher = more signal.
In experiment [17] the test system is Chordin-like protein 2 (CHRDL2). As to the kind of experiment: CHRDL2 small-molecule binders, primary screen, biochemical, small-molecule microarray, 635 nm fluorescence (AID 1126).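 Further: printed compound slides probed with Chrdl2 protein at 4 µg/mL for 1 h at 4 C; score merges 667 nm emission intensity with signal to noise over three replicate slides.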 To be noted: small-molecule microarray binding, fluorescence 635 nm; higher = more signal.
Experiment [18] addresses Concanavalin-A (Canavalia ensiformis) (UniProt P02866). As to the kind of experiment: ConA small-molecule binders, primary screen, artefact control for SMM control protein annotation, biochemical, small-molecule microarray, Alexa647 label, 635 nm (AID 1127).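 Further: z combines 667 nm emission intensity with signal-to-noise across three replicate slides.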 Particulars: ConA-A647 binding fluorescence, higher = more signal.

Activity calls are given as the source filed them.

Sequence of Left-right determination factor 2 (Homo sapiens) (O00292 whole entry, looked up): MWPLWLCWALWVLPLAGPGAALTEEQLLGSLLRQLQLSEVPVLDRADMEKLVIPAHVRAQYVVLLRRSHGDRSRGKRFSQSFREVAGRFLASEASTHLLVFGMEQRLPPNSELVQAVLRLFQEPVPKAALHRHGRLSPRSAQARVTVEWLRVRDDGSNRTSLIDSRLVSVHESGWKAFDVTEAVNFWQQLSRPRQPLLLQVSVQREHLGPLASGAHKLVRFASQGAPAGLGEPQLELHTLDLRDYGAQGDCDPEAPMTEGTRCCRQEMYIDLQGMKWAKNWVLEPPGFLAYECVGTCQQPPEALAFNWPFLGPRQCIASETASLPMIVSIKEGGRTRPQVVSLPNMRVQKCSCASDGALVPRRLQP
Sequence of Albumin (Bos taurus) (P02769 whole entry, looked up): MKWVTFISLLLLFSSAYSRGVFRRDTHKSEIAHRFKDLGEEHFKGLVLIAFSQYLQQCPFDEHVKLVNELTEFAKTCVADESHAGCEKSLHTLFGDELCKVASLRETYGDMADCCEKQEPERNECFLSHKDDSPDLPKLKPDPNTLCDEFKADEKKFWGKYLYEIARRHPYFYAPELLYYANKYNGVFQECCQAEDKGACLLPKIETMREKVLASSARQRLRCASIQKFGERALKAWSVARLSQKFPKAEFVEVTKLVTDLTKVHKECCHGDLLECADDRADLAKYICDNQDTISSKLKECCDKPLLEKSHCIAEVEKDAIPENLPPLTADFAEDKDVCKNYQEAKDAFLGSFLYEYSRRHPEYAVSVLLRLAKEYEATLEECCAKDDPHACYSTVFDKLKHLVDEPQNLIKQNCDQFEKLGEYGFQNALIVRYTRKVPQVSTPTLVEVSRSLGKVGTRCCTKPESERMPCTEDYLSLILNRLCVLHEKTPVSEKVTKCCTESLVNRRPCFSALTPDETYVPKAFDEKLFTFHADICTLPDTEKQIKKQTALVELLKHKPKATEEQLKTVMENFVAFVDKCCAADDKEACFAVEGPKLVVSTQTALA
Sequence of Alpha-bungarotoxin (Bungarus multicinctus) (P60615 whole entry, looked up): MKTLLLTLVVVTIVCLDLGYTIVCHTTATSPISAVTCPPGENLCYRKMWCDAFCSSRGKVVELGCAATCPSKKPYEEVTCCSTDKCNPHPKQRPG
Sequence of Torsin-1A-interacting protein 1 (Homo sapiens) (Q5JTV8 whole entry, looked up): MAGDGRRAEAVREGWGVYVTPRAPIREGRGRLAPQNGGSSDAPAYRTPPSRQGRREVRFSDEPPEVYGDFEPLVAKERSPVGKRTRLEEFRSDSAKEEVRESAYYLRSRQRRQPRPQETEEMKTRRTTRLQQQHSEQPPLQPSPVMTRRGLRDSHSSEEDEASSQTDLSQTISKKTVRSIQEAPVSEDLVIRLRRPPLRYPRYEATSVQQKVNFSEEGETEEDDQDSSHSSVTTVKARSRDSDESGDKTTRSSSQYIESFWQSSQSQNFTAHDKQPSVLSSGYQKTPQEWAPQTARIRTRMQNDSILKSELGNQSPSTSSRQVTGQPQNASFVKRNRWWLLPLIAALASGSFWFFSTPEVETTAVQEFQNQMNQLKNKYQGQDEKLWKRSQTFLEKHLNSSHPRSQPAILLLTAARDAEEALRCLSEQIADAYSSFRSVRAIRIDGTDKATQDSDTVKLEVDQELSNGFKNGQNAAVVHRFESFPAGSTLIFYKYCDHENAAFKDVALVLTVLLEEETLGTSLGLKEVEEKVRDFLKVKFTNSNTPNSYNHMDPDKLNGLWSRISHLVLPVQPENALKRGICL
Sequence of Concanavalin-A (Canavalia ensiformis) (P02866 whole entry, looked up): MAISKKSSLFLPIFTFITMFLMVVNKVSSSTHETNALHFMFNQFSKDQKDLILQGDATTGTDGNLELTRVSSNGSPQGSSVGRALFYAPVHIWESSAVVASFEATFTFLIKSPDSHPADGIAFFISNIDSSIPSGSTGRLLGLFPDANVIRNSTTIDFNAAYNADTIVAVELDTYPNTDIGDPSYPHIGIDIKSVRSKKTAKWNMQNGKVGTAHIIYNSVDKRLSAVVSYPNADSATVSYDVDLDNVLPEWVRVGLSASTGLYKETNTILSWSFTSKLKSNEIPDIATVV

With `COCCOC(=O)N1C(=O)[C@@]2(c3cc(C#CC4(O)CCCCCC4)ccc31)[C@H](c1ccc(OCCO)cc1)N1[C@H](c3ccccc3)[C@H](c3ccccc3)OC(=O)[C@H]1[C@@H]2C(=O)Nc1nc2ccccc2s1`, the composite z-score in [1] was 1.22; in experiment [3] it was 0.985; in [4] it was 1.35; in [5] it was 0.249; in experiment [6] it was -0.006; in [7], 0.214. Further, the composite z-score in [8] was 0.721; in experiment [9] it was 1; in experiment [10], 0.968; with Albumin (Bos taurus), 0.729; in [12] it was 0.5; in experiment [13] it was -0.0009. The composite z-score was determined as 0.161 in experiment [14]; 0.804 in experiment [15]; 0.388 in [16]; 1.3 in the experiment on Sam68 (KHDRBS1); 0.58 in experiment [17]; 1.11 in [18]. For the same compound, the z-score in [2] is -2.43. In addition, the composite Z-score in experiment [11] was 0.526 (inactive).

For `[N-]=[N+]=NCc1ccccc1[C@@H]1OC(c2ccc(OCCCO)cc2)=N[C@]1(Cc1ccccc1N=[N+]=[N-])C(=O)N1CCCCC1`, the composite z-score in [1] was 1.41; in experiment [3] it was 0.0538; in experiment [4], 1.93; in [5], 1.26; in [6], -0.248; in [7] it was -0.023. Besides, the composite z-score in experiment [8] was -0.538; in [9], 0.482; in experiment [10], 0.671; in the experiment with Albumin (Bos taurus), 0.354; in experiment [12] it was -0.137; in [13] it was -0.116. Further, the composite z-score is 0.56 in experiment [14]; 2.57 in experiment [15]; 0.0904 in [16]; 1.22 in the experiment on Sam68 (KHDRBS1); -0.39 in experiment [17]; 1.14 in [18]. For the same compound, the z-score in experiment [2] is -2.12. The composite Z-score in [11] is 0.038 (inactive).

Turning to `COCCCNC(=O)[C@@H]1c2ccccc2C(=O)N(C2Cc3ccccc3C2)[C@H]1c1ccc(CO)cc1`, the composite z-score was 0.661 in [1]; 0.173 in experiment [3]; -0.362 in experiment [4]; -0.518 in experiment [5]; -0.152 in experiment [6]; -0.229 in [7]. In addition, the composite z-score is -0.532 in experiment [8]; 0.685 in experiment [9]; -0.0047 in experiment [10]; -0.423 with Albumin (Bos taurus); -0.0584 in experiment [12]; -0.0772 in experiment [13]. For the same compound, the composite z-score is 0.724 in [14]; 1.19 in experiment [15]; 0.59 in experiment [16]; 0.749 in the experiment with Sam68 (KHDRBS1); 0.573 in experiment [17]; 0.286 in [18]. Further, the z-score in experiment [2] was -0.689. Further, in experiment [11], the composite Z-score was 0.47 (inactive).

As to `C=CC1c2cc(O)c(OC)cc2CCN1Cc1ccc([N+](=O)[O-])o1` (stereo not given), the composite z-score in [1] is 0.0967; in experiment [3], -0.54; in experiment [4], 1.15; in experiment [5], 1.18; in experiment [6] it was 0.0306; in experiment [7], 0.13. Further, the composite z-score was 0.57 in experiment [8]; 1.82 in experiment [9]; 0.899 in [10]; 0.576 in the experiment with Albumin (Bos taurus); 0.136 in experiment [12]; -0.0708 in experiment [13]. For the same compound, the composite z-score in experiment [14] was 0.847; in experiment [15], 2.05; in [16] it was 1.1; in the experiment with Sam68 (KHDRBS1), 0.358; in experiment [17], -0.807; in experiment [18], 0.103. The z-score in experiment [2] was determined as 0.366. In [11], the composite Z-score was 0.402 (inactive).

Consider `NC(=O)N1C(=O)C2C(C1=O)C1C=C(CCCO)C2C(C2CC2)N1Cc1cccc(OC(F)(F)F)c1` (stereo not given), for which the composite z-score was 0.504 in [1]; -0.219 in [3]; -0.143 in experiment [4]; 0.2 in [5]; -0.173 in experiment [6]; -0.138 in [7]. Moreover, the composite z-score in experiment [8] was 0.56; in [9], 0.691; in experiment [10], -0.187; in the experiment with Albumin (Bos taurus), 0.858; in experiment [12] it was -0.349; in experiment [13] it was -0.179. In addition, the composite z-score in [14] was 0.653; in [15], 0.518; in experiment [16], -0.0171; with Sam68 (KHDRBS1), 0.588; in [17], -0.489; in experiment [18], 0.221. Further, the z-score in experiment [2] is -1.4. Further, the composite Z-score in experiment [11] is 0.547 (inactive).
